Assay results published in PubChem BioAssay (NCI).
About 83,000 compounds went through this panel and 20% of them were active in at least one assay; those are over-represented in the sample as a whole.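 Cells were grown in 96-well plates and exposed to the test compound at a single concentration for 48 hours; results are reported as percent growth, with values below 10 considered active.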 A number with no mark means an inactive call. The source made the active and inactive calls.

test system: SK-MEL-5 melanoma; assay: NCI-60 one-dose screen, 48 h (100 = growth as untreated, 0 = no growth, -100 = all killed); conditions: 10 µM unless noted
Description: Growth inhibition of the SK-MEL-5 human tumor cell line is measured as a screen for anti-cancer activity. Cells are grown in 96 well plates and exposed to the test compound for 48 hours. Compounds are tested at a single concentration, which is 10^-5 M for most compounds. The reported endpoint is percent growth (GI% or GIPRCNT), where numbers from 0 - 100% represent growth inhibition, and numbers from -100% - 0 represent cell death. For example, a value of 40 represents 60% growth inhibition. A value of 0 means no net growth occurred over the course of the experiment. A value of -40 indicates 40% of cells at the beginning of the experiment died by the end of the experiment. A value of -100 means all cells are dead at the end of the experiment.
NCI-60 Human Tumor Cell Lines Screen was performed using the standard one-dose NCI protocol, which is described in more detail at https://dtp.cancer.gov/discovery_development/nci-60/default.htm.
Compounds with GIPRCNT values below 10 were considered active. Activity score was based on GIPRCNT using the following formula: […]
Score is 0 for GIPRCNT values of 100 or above, 50 for GIPRCNT values of 0, and 100 for GIPRCNT values of -100.

With `O=C1c2ccccc2-c2ccccc2C1(Cl)Cl` the growth was -95.5% (active).
`CC12CCCC(CC(=O)c3[nH]c4ccccc4c31)C2` (stereo not given) was tested, and the growth was 6.25% (active).
With `COc1cc(/C=N\NC(=O)CN2CCN(c3cc4c(cc3F)c(=O)c(C(=O)N/N=C/c3cc(OC)c(OC)c(OC)c3)cn4C3CC3)CC2)cc(OC)c1OC` the growth was -15.4% (active).
`COc1cc(-c2nn(-c3cccc(NC(=O)c4ccc(N5CCOCC5)c(C(F)(F)F)c4)c3)cc2-c2ccncc2)ccc1Cl` was tested, and the growth was 3.41% (active).
`COc1ccc(C2=C(c3cc(OC)c(OC)c(OC)c3)C(=O)CC2)cc1` was tested, and the growth was -33.6% (active).
For `Cn1cc(-c2cnc3ccc(NC(=O)Nc4ccc(F)c(Br)c4)cc3n2)cn1`, the growth was -9.12% (active).
In the case of `Cc1nc2cncc(C#Cc3cncc(C(=O)Nc4ccc(CN5CCN(C)CC5)c(C(F)(F)F)c4)c3)c2nc1C`, the growth is reported as -18.1% (active).
For `C=C1C(=O)O[C@H]2[C@H]1CC/C(Cn1cc(-c3cccc(Cl)c3)nn1)=C\CC[C@@]1(C)O[C@@H]21`, the growth was -52.6% (active).
In the case of `O=C1/C(=C/c2ccc([N+](=O)[O-])cc2)CN(C(=O)CCN2CCC(=NO)CC2)C/C1=C\c1ccc([N+](=O)[O-])cc1`, the growth is reported as -50.5% (active).
`Nc1ncnc2c1c(-c1ccc(Oc3ccccc3)cc1)nn2C[C@@H]1SSC[C@@H]1O` was tested, and the growth was -86.4% (active).

Point of comparison: `C=C1C(=O)O[C@H]2[C@H]1CC/C(COC(=O)NCc1ccccc1OC)=C\CC[C@@]1(C)O[C@@H]21`, growth 92.8%. Against it:
- CCCCCCCCCCCCCCCCNC(=O)OC(C)C — lower, 91%
- O=[N+]([O-])c1ccc(OCCCOc2ccccc2)cc1 — higher, 105%
- CCCC(=O)Oc1ccc(/C(=C(\C)c2ccccc2)c2ccc(OCCN(CC)CC)cc2)cc1 — lower, 64.1%
- CN(C)c1nc2c(N)ncnc2n1C1OC(CO)C(O)C1O (stereo not given) — higher, 108%
- COc1ccc(OC)c(C2OC(c3ccc4ccccc4c3O)=NN2C(C)=O)c1 (stereo not given) — lower, 58.4%
- CCC(=O)Oc1ccc(/C(=C(/C)Cc2cccc(OC)c2)c2ccc(OCCN(C)C)cc2)cc1 — higher, 92.9%
- CN(C)c1oc(C2OC2c2ccccc2)nc1C#N (stereo not given) — higher, 102%
- CC(C)CSc1nc(NN)c(C#N)c(-c2ccccc2)n1 — lower, 91.1%
- COc1ccc(C(=O)NC(=O)Nc2cc3c(cc2F)/C(=C/c2[nH]c(C)c(CCC(=O)O)c2C)C(=O)N3)c(F)c1 — lower, 59.6%
- COc1ccc(-c2cn(-c3cccc(C(=O)/C=C/c4cc(OC)c(OC)c(OC)c4)c3)c(=O)[nH]2)cc1OC — lower, 88.3%
- O=C(CSc1nc2ccccc2[nH]1)Nc1ccc(-c2nc3ccccc3s2)c(Cl)c1 — lower, 23.4%
- COc1cc(/C(C#N)=C/c2ccc3c(c2OC)OCO3)cc2c1OCO2 — lower, 36.9%
- CCCCN(CCCC)C(=O)CC — higher, 103%
- O=C(Nc1ccncc1)C(=O)c1cn(S(=O)(=O)c2ccc(Br)cc2)c2ccccc12 — lower, 14.5%
- Cc1ccc(S(=O)(=O)NCCNc2nccc(-c3c(-c4ccc(O)cc4)nc4sccn34)n2)cc1 — higher, 94.5%
- OCCCCCCNc1ncnc2cc(Cl)ccc12 — higher, 94.1%
- COc1cc(C(=O)/C=C/c2c(C)n([O-])c3ccc(C(F)(F)F)cc3[n+]2=O)cc(OC)c1OC — higher, 102%
- COc1cc(/C=C/C(=O)N2CCN(C(=O)/C=C/c3cc(OC)c(OC)c(OC)c3)CC2)cc(OC)c1OC — higher, 104%
- Oc1ccc2cc(Br)ccc2c1-c1c(O)ccc2cc(Br)ccc12 — lower, 72.8%
- CC12CCC3C4(C)COC(c5ccccc5Cl)OC4CCC3(C)C1CC(C1=CCOC1=O)O2 (stereo not given) — lower, 17.1%
- N#Cc1c(-c2ccccc2)cc(-c2ccccc2)n(CC(=O)NO)c1=O — lower, 14.6%
- O=C(O)c1cn(C2CC2)c2cc(N3CCN(C(=O)/C=C/c4ccc(Cl)cc4)CC3)c(F)cc2c1=O — lower, 64.8%
- O=C(NNC(=O)N1c2ccccc2C=Cc2ccccc21)c1ccccc1 — higher, 104%
- CC(=O)Oc1csc(N(C(C)=O)c2cc(C(=O)O)cc(C(=O)O)c2)n1 — higher, 94%
- CC1(c2ccc(Cl)cc2)OC(=O)CC(=O)O1 — higher, 110%
- COC(=O)c1cc(=O)nc(N/N=C/c2ccco2)s1 — higher, 99.6%
- CC(C)(C)n1cc(-c2ccnc(NCCCNS(=O)(=O)c3cccc(F)c3)c2)c(-c2cccc(O)c2)n1 — lower, 26.1%
- O=C(c1c[nH]c(=O)c(-c2ccccc2)c1)c1ccccc1O — higher, 95.4%
- COc1ccc2c(c1)[nH]c(=O)c1c3cc(C)c(C)cc3cn21 — lower, 10.3%
